This is an account of results in ChEMBL document CHEMBL4513216, “Probing the Open Global Health Chemical Diversity Library for Multistage-Active Starting Points for Next-Generation Antimalarials” (ACS Infect Dis, 2020).

Out of some 69,000 compounds screened, about 8,600 (12%) showed an effect of 50% or more. The entries come from a sample that favours strong results as a whole.

In this assay the test system is Plasmodium berghei. Put plainly: Screen against P. berghei liver stage (PbLuc), transformed with Luciferase, at 10uM. In kind it is functional, HepG2. The conditions noted are these: tested at 10 uM.
In the case of `COCCN1CCC(NCc2cccc(C)c2)C1` (configuration not stated), the INHIBITION was 15.6%.

Take `CCn1cc(NC(=O)NCC(O)COc2ccccc2)cn1` (configuration not stated): the INHIBITION came out at 60.5%. The value for `CN1CCc2nc(C3CCCCN3Cc3ccccc3Cl)ncc2C1` (configuration not stated) was 13.5%; that for `O=C(c1cccnc1O)N1CCN(Cc2ccccc2F)CC1` was 54.1%.

On to `CN1CCN(c2ccnc3c(F)cc(Br)cc23)CC1`, for which the INHIBITION came to 62.8%.

As to `CN(C)c1ccc(CNCc2cnc(N3CCOCC3)nc2)cn1`, the INHIBITION stood at 12.6%. For `Cc1ccc(C(=O)N(C)Cc2cc(C)on2)cn1`, the INHIBITION is given as 21.5%. With `CC(C)Cc1ncc2c(n1)CN(c1cc(NCCO)nc(N)n1)C2` the figure was 27.7%; with `Cc1nnc(C[C@@H]2COC[C@H]3CN(C(=O)c4ccco4)C[C@@H]23)o1`, 2.4%; with `Cc1cnn(CCNc2nc(C)cc(N(C)C)n2)c1`, 21.5%. With `COc1ccc(CN(C)CC2(O)CCNC2)cc1` (configuration not stated), the INHIBITION is 20.85%. With `Cn1ccnc1SCCNc1cc(N2CCOCC2)ncn1`, the INHIBITION is -7.85%. Regarding `Cc1occc1C(=O)NCCOc1ccc(C(F)(F)F)cn1`, the INHIBITION was 27.7%. Consider `CCNC(=O)C1CCN(c2cc(-c3ccccc3F)nc3ccnn23)C1` (configuration not stated), for which the INHIBITION is recorded as 53.3%. In the case of `CSc1nc(C)cc(N2CCC(c3ncc[nH]3)CC2)n1`, the INHIBITION is reported as 44.6%. For `COc1ccc(NC(=O)NC(C)Cc2ccco2)cn1` (configuration not stated), the INHIBITION is -41.2%. With `O=C(c1ccco1)N1CCc2ncc(CN3CCOCC3)n2CC1`, the INHIBITION was 5.44%.

For the compound `Cc1nc[nH]c1CN1CCN(C2CCOCC2)CC(C(N)=O)C1` (configuration not stated), the INHIBITION is listed as 7.52%.

For the compound `C[C@H](N)C(=O)N1CCC(c2[nH]ncc2-c2ccccc2)CC1`, the INHIBITION worked out at -15.65%. Regarding `c1ccc(CN2CCc3ncnc(C4CC4)c3CC2)nc1`, the INHIBITION was 21.1%. For the compound `CCc1ccc(-n2nnc(C(=O)O)c2-c2ccncc2)cc1`, the INHIBITION is 6%.

As to `Cc1cccc(CN2C[C@H]3CC[C@@H](C2)N(Cc2c(C)noc2C)C3=O)n1`, the INHIBITION is reported as -84%. The value for `Cc1c[nH]c(CN2CCCCC2CCn2ccnc2C)c(C)c1=O` (configuration not stated) was 53.9%; that for `Cc1cnn(CC2CN(CC(=O)Nc3cc(C)on3)CCO2)c1` (configuration not stated) was 16.85%. Regarding `Cc1nnsc1C(=O)NCC1CCN(c2ccccn2)CC1`, the INHIBITION was 14.6%. `Cn1cc(C(=O)N2CC[C@@H]3[C@@H]2CCN3Cc2cccnc2)cn1`: the INHIBITION was 10.8%. `COCCN1CCN(CC(=O)N(C)Cc2ccsc2)CC1`: the INHIBITION is 65.7%. On to `CCOc1ccccc1CN(C)C(C)c1nc(-c2cccnc2)no1` (configuration not stated), for which the INHIBITION amounted to 24.2%.

Turning to `CN(CCOc1cccc(S(C)(=O)=O)c1)CC(F)F`, the INHIBITION worked out at 31.1%. In the case of `CC(C)CCC(=O)NC(C#N)CC(C)C` (configuration not stated), the INHIBITION is 9.91%. In the case of `CN(C)c1cc2c(nn1)CCN(C(=O)Cc1ccc3c(c1)CCC3)C2`, the INHIBITION was 5.8%.

Consider `O=C(c1cc(C2CC2)[nH]n1)N1CCN(Cc2ccc3c(c2)OCO3)CC1`, for which the INHIBITION is listed as 9.54%. Turning to `CC(C)CNC(=O)CNC(=O)NC(C)COc1ccccc1F` (configuration not stated), the INHIBITION was -24.5%. Take `CCCOCC(=O)N1CCc2c(cccc2S(=O)(=O)N2CCOCC2)C1`: the INHIBITION turned out to be 26.7%.

On to `CC(C)OCCCN(Cc1ccncc1)Cc1cccc(F)c1F`, for which the INHIBITION is given as -12.9%. `CNc1cc(C)nc(C2COCCN2CCOc2ccc(F)cc2)n1` (configuration not stated): the INHIBITION was found to be -12.625%. As for `CCOCC1CN(C(=O)Cc2ccccn2)Cc2c1cnn2C` (configuration not stated), the INHIBITION was determined as 26.4%. As to `COCC(=O)N(C)Cc1cccc(Cl)c1`, the INHIBITION was 15%. On to `CC(=O)NCCNC(=O)CNC1CCCN(c2ccc(C)nn2)C1` (configuration not stated), for which the INHIBITION is on record as 47%. The value for `Cc1ccsc1C(O)CNS(=O)(=O)Cc1ccc(F)cc1` (configuration not stated) was 9.96%. Take `CCOCC1CN(C)Cc2cnn(CC3CCCC3)c21` (configuration not stated): the INHIBITION is listed as 36.8%. With `O=C(C1CCCCC1)N1CCC(n2nc(-c3ccco3)ccc2=O)CC1`, the INHIBITION is 40%.

On to `CCC(Nc1nc(CCN)nc2ccccc12)c1cccs1` (configuration not stated), for which the INHIBITION was determined as 51.1%. Consider `NC(=O)COc1cccc(Cn2cccn2)c1`, for which the INHIBITION is recorded as -24.9%. As to `O=C(COCC(=O)N1CCCCCC1)NCc1cccc(Br)c1`, the INHIBITION worked out at 14.1%. Regarding `c1cnc(N2CCCC(NCc3ccc(-n4ccnc4)cc3)C2)nc1` (configuration not stated), the INHIBITION was 60.4%.

For `O=C(c1cccnc1)N1CCC2(CCN(C(=O)N3CCCC3)CC2)C1`, the INHIBITION is listed as 61.1%. `c1ccc(OCc2n[nH]c3c2CN(Cc2cccs2)C3)nc1`: the INHIBITION was found to be -0.804%. Turning to `CN1CCN([C@@H]2CCN(CC3=Cc4cc(Cl)ccc4OC3)C[C@H]2O)CC1`, the INHIBITION is reported as 62.4%. In the case of `CCc1ncc2c(n1)CN(Cc1nc(-c3cccnc3)no1)CC2`, the INHIBITION is recorded as -10.6%.

Consider `Cc1ccc2[nH]c(=O)cc(C(=O)NCCCn3nccc3C3CC3)c2c1`, for which the INHIBITION is reported as -7.16%. Regarding `Cn1ncc(Cl)c1C(=O)NCCN1CCC(O)(c2ccc(F)cc2)CC1`, the INHIBITION was determined as 6.3%. Consider `CCc1cnc(N)nc1N(C)CCc1cnn(C)c1`, for which the INHIBITION is recorded as 2.84%.

With `COc1cccc(CSc2nnc(C)n2CC(N)=O)c1`, the INHIBITION is on record as -15.1%. As for `O=C(NCCC(=O)N1CCCCCC1)c1c(O)cc(F)cc1F`, the INHIBITION worked out at 29.5%. For `Cc1ccc2nc(-c3nc4c([nH]3)CC(C)(C)CNC4=O)cn2c1`, the INHIBITION is 16.9%.

As to `O=C(NCCO)NCC(c1ccccc1)N1CCc2sccc2C1` (configuration not stated), the INHIBITION is on record as 5.91%.

Take `CN1CCN(Cc2cn3c(n2)CN(Cc2ccc(F)cc2)CC3)CC1`: the INHIBITION worked out at -17.7%. For the compound `Cc1ccc(N2CC[C@H](OCC3CC3)[C@@H]2Cc2cccnc2)nn1`, the INHIBITION is recorded as 42.4%.

With `CCn1cnnc1CNC(=O)N1CCC(O)CC1`, the INHIBITION is 17.4%. The value for `COCCN1CCC2(COCc3cnc(-c4ccccc4)nc32)C1` (configuration not stated) was 6.79%; that for `CN(C)c1ccccc1CN1CCC(N2CCCC2=O)CC1` was 25.2%; that for `CCC(=O)N1CCC(c2nc(O)c3c(n2)CN(C2CCCCC2)CC3)C1` (configuration not stated) was 38.8%. Regarding `Cc1cc(C)n(C2CN(CC(=O)N(C)Cc3ccsc3)C2)n1`, the INHIBITION came to 75.7%. As to `CC(=O)N(Cc1noc(C2CC2)n1)C1CCN(CC2CCOCC2)C1` (configuration not stated), the INHIBITION worked out at 56.6%. Take `Nc1nccc(N2CCCC(CO)(CCOc3ccccc3)C2)n1` (configuration not stated): the INHIBITION is on record as 86.8%. With `Cc1nn(CCO)cc1CN1CCC(N2CCC(O)CC2)CC1`, the INHIBITION was 50.5%. Consider `Cn1ccc(C(=O)N2CCCC(Cc3cnc4ccccc4c3)C2)n1` (configuration not stated), for which the INHIBITION was determined as -0.371%. With `CC1(C(=O)N2CCOCC2)CN(Cc2ccccc2F)CCO1` (configuration not stated) the figure was 25.6%; with `CCn1cnnc1CNS(=O)(=O)N1CCCC1c1ccc(C)o1` (configuration not stated), 2.79%; with `Cc1cnc2c(c1NCc1cccs1)c(=O)n(C)c(=O)n2C`, 54.1%. The value for `Cc1nnc(CNC(=O)C2CSCCC(=O)N2)o1` (configuration not stated) was -5.22%.
